For one sequence, binding signal results are on record in publication PMC7862700, “An all-to-all approach to the identification of sequence-specific readers for epigenetic DNA modifications on cytosine”.

Assay in all cases: DAPPL (digital affinity profiling via proximity ligation, sequencing); 10 mM Tris-HCl pH 7.5, 50 mM NaCl, 1 mM DTT, 4% glycerol, room temperature, 30 min; GST-TFs on glutathione beads, 16-mer random dsDNA library, 0.1% formaldehyde crosslink after washing; high values mean tight binding
In one assay the target is T1, FEV (Homo sapiens, UniProt Q99581 1-238).
T1 sequence: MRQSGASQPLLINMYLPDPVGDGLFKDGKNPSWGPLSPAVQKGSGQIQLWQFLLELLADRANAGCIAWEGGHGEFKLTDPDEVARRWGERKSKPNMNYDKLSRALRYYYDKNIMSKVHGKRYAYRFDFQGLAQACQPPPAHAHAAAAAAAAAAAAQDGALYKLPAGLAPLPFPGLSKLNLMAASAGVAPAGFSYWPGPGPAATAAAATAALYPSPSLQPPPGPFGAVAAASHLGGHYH
Conditions: protein: recombinant; tags: N-terminal GST; dsDNA, one strand shown. An outline of the steps: (§1)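 Binding signal is defined as a hexamer's read frequency for one factor over its frequency for the tag-only sample. To obtain reads, GST-fused human transcription factors were expressed in yeast, captured on glutathione beads, barcoded with DNA and pooled with that sample. Pools met 200 nmole of a 16-mer random double-stranded DNA library in Tris/NaCl/DTT/glycerol buffer for 30 min at room temperature before washing, 0.1% formaldehyde crosslinking, proximity ligation (BsaI/T4 ligase, 1 h, 37 °C), PCR and Illumina NextSeq500 sequencing.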

The target of a further assay is ETV5 (Homo sapiens, UniProt P41161 1-510). The settings on record: protein: recombinant; tags: N-terminal GST; dsDNA, one strand shown. An outline of the steps:
as §1

A further assay addresses HSF1 (Homo sapiens, UniProt Q00613 1-529). Conditions: protein: recombinant; tags: N-terminal GST; chain copies: 3; dsDNA, one strand shown. Put shortly:
as §1

For the next assay, the target named is T2, SPIC (Homo sapiens, UniProt Q8N5J4 1-248).
T2 sequence: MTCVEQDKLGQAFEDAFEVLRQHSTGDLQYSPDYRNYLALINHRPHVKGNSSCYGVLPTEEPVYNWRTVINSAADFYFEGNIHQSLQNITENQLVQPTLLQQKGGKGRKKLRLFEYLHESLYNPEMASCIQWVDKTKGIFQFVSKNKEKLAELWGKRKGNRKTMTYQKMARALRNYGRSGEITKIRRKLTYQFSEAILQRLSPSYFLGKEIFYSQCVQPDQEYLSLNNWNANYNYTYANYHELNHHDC
The settings on record: protein: recombinant; tags: N-terminal GST; dsDNA, one strand shown. An outline of the steps:
as §1

The target of a further assay is ELF4 (Homo sapiens, UniProt Q99607 1-663). The settings on record: protein: recombinant; tags: N-terminal GST; dsDNA, one strand shown. An outline of the steps: as §1
The next assay addresses T3, ELK4 (Homo sapiens, UniProt P28324-2 1-405).
T3 sequence: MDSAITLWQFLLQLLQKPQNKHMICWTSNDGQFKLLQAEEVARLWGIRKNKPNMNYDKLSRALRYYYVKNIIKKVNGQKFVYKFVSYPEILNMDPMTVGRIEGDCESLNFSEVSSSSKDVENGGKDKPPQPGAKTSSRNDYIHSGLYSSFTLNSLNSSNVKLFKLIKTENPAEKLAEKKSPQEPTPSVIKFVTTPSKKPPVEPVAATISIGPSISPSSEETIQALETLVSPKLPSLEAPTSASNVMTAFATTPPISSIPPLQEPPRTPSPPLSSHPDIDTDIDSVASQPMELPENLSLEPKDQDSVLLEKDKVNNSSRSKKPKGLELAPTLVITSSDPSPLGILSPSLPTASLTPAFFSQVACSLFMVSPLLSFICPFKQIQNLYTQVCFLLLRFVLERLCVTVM
The settings on record: protein: recombinant; tags: N-terminal GST; dsDNA, one strand shown. An outline of the steps: as §1

For another assay, the target named is T4, ETV2 (Homo sapiens, UniProt O00321 1-342).
T4 sequence: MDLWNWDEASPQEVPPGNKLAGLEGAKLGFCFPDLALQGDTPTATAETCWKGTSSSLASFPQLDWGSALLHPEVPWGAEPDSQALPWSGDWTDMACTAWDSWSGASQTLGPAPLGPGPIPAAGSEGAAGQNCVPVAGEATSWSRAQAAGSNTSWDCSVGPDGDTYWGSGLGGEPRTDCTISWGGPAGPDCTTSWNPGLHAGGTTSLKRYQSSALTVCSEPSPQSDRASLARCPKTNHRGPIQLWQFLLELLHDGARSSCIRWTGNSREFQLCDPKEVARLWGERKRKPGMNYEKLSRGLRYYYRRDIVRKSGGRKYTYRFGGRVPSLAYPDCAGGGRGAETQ
The settings on record: protein: recombinant; tags: N-terminal GST; dsDNA, one strand shown. An outline of the steps: as §1

A further assay addresses T5, ELF3 (Homo sapiens, UniProt P78545 1-371).
T5 sequence: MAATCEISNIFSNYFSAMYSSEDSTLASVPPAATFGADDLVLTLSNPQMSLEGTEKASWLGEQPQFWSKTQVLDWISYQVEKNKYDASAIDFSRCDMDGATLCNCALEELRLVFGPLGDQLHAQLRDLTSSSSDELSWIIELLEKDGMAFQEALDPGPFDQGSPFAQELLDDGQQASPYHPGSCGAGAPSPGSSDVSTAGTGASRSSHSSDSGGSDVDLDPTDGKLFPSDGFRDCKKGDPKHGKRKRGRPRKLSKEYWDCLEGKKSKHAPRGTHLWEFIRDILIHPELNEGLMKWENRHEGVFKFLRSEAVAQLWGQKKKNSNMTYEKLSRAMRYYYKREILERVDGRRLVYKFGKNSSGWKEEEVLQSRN
The settings on record: protein: recombinant; tags: N-terminal GST; dsDNA, one strand shown. Put shortly:
as §1

In another assay the target is CRX (Homo sapiens, UniProt O43186 1-299). The settings on record: protein: recombinant; tags: N-terminal GST; dsDNA, one strand shown. Put shortly:
as §1

Another assay addresses ETV1 (Homo sapiens, UniProt P50549 1-477). The settings on record: protein: recombinant; tags: N-terminal GST; dsDNA, one strand shown. An outline of the steps:
as §1

In the next assay the target is T6, ERF (Homo sapiens, UniProt P50548 1-548).
T6 sequence: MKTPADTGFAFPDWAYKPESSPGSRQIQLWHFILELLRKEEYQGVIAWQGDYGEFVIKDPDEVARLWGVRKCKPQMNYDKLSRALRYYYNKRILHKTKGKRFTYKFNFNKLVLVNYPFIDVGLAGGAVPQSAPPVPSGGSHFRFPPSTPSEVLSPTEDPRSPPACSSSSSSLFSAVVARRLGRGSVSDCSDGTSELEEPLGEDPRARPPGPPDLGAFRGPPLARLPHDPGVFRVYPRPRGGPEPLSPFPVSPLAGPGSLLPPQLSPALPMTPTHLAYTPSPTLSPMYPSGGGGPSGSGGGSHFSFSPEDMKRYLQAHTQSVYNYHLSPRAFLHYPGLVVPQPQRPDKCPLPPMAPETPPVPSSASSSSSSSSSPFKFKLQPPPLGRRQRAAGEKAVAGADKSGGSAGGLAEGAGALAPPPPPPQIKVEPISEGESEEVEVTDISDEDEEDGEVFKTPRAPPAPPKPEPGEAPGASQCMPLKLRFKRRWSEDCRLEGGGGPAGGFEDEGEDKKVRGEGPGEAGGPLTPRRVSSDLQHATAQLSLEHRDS
Conditions: protein: recombinant; tags: N-terminal GST; dsDNA, one strand shown. An outline of the steps: as §1

Another assay addresses T7, ETV3L (Homo sapiens, UniProt Q6ZN32 1-361).
T7 sequence: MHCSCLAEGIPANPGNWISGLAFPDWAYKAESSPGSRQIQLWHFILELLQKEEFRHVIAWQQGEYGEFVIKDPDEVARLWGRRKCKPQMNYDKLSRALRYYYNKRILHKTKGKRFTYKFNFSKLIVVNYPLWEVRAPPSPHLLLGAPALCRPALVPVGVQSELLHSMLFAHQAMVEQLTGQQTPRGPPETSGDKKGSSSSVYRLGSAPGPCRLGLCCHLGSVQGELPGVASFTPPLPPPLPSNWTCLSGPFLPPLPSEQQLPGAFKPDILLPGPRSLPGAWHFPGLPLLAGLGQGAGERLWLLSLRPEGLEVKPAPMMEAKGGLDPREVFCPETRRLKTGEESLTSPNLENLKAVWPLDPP
The settings on record: protein: recombinant; tags: N-terminal GST; dsDNA, one strand shown. Put shortly: as §1

For a further assay, the target named is T8, ETS2 (Homo sapiens, UniProt P15036 1-469).
T8 sequence: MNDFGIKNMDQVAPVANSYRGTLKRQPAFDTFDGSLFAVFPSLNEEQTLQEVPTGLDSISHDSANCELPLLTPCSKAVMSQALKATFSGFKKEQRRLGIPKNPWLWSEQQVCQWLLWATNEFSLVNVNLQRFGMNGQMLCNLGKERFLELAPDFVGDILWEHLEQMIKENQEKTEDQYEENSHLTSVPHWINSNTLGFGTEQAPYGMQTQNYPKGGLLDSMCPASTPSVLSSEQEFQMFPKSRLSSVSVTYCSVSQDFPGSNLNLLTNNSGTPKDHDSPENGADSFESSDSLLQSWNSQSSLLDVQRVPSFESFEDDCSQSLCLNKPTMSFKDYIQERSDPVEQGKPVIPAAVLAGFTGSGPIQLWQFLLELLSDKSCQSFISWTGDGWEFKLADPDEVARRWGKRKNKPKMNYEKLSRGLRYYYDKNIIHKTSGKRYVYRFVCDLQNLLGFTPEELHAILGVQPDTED
Conditions: protein: recombinant; tags: N-terminal GST; dsDNA, one strand shown. Put shortly:
as §1

A further assay concerns the target T9, SPDEF (Homo sapiens, UniProt O95238 1-335).
T9 sequence: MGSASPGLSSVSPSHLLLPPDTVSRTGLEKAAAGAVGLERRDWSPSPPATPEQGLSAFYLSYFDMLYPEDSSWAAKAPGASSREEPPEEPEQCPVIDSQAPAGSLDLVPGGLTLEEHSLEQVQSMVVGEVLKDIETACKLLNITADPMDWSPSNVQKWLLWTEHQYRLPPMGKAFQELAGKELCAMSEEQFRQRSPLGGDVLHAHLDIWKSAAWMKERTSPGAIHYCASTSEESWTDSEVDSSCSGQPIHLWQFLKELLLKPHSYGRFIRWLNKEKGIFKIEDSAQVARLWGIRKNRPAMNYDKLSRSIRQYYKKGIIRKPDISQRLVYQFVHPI
The settings on record: protein: recombinant; tags: N-terminal GST; dsDNA, one strand shown. An outline of the steps:
as §1

The target of a further assay is T10, ETV7 (Homo sapiens, UniProt Q9Y603 1-341).
T10 sequence: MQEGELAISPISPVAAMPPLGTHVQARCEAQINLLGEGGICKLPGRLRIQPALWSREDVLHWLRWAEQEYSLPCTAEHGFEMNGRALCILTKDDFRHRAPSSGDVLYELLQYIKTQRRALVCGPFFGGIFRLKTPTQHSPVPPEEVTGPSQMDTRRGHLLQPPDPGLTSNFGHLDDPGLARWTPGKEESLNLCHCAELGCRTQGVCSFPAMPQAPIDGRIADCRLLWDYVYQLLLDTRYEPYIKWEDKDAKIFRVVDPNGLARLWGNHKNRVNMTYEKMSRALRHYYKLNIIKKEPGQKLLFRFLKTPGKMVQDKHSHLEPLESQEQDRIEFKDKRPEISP
The settings on record: protein: recombinant; tags: N-terminal GST; dsDNA, one strand shown. Put shortly:
as §1

The next assay has as its target T11, ELF5 (Homo sapiens, UniProt Q9UKW6-2 1-255).
T11 sequence: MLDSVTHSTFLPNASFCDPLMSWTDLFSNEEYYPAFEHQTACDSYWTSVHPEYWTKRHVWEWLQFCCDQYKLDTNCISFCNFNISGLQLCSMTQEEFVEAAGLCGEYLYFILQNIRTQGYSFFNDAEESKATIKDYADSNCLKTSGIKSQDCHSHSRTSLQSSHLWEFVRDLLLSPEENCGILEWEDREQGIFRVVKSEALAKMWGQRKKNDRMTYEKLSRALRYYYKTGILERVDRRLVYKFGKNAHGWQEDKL
The settings on record: protein: recombinant; tags: N-terminal GST; dsDNA, one strand shown. Put shortly: as §1

The next assay deals with T12, ETV3 (Homo sapiens, UniProt P41162-2 1-143).
T12 sequence: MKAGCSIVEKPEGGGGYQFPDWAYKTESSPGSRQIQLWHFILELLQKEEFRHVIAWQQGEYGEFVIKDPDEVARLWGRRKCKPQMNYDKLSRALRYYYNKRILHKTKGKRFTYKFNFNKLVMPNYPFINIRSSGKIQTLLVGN
Conditions: protein: recombinant; tags: N-terminal GST; dsDNA, one strand shown. Put shortly:
as §1

The target in another assay is ETV6 (Homo sapiens, UniProt P41212 1-452). The settings on record: protein: recombinant; tags: N-terminal GST; dsDNA, one strand shown. Put shortly: as §1
Chain of ETV6 (P41212 whole entry): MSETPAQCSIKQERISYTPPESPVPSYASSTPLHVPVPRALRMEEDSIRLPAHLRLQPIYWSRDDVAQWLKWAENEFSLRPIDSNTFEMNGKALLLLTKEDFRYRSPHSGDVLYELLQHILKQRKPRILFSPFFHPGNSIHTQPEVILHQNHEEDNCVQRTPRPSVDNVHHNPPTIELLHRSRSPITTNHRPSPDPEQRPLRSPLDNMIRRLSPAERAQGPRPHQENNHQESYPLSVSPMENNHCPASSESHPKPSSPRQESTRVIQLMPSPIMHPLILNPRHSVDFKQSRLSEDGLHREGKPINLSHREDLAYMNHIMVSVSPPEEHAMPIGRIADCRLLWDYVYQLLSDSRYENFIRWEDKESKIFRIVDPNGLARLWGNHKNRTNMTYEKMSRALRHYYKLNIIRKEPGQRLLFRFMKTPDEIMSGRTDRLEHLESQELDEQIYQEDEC

Chain of ETV5 (P41161 whole entry): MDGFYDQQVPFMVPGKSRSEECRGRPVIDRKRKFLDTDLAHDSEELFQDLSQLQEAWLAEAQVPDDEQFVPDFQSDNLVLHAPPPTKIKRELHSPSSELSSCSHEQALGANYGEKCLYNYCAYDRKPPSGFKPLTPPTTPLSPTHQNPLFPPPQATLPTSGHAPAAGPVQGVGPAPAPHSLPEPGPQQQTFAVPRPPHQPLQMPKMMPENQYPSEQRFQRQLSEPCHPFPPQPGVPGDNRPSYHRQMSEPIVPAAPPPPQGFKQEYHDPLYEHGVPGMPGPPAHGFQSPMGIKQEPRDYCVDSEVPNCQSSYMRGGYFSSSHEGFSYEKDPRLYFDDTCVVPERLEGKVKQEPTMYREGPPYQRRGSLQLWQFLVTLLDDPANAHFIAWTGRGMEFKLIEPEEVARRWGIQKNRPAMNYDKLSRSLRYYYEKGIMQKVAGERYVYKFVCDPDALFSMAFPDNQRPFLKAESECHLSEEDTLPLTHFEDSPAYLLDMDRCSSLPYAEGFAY
Chain of ETV1 (P50549 whole entry): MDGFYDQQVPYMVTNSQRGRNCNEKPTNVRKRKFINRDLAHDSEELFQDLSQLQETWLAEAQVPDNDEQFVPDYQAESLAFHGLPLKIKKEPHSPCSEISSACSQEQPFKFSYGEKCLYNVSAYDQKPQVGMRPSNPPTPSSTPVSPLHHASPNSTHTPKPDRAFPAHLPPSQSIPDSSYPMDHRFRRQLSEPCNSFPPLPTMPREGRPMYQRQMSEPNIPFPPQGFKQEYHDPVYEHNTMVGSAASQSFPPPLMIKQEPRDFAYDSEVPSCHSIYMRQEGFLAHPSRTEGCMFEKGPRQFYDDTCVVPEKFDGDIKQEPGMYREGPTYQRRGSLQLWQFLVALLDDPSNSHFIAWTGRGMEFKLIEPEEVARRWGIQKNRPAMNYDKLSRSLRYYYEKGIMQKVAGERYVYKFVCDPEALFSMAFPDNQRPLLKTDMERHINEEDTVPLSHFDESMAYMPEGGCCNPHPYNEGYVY
Chain of HSF1 (Q00613 whole entry): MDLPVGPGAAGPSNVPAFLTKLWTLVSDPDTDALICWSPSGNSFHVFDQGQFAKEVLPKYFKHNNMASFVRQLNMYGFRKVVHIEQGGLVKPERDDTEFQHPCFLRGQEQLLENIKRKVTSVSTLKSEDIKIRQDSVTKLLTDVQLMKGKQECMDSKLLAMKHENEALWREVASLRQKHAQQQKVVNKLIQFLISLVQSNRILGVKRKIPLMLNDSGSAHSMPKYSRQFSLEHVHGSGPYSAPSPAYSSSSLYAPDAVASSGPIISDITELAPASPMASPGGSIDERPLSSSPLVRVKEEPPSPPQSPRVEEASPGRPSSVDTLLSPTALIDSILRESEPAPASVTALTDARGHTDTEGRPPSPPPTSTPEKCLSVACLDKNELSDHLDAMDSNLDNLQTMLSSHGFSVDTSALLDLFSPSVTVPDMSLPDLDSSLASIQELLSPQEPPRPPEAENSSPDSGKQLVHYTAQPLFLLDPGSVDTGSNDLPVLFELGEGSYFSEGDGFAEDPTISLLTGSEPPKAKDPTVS
Chain of ELF4 (Q99607 whole entry): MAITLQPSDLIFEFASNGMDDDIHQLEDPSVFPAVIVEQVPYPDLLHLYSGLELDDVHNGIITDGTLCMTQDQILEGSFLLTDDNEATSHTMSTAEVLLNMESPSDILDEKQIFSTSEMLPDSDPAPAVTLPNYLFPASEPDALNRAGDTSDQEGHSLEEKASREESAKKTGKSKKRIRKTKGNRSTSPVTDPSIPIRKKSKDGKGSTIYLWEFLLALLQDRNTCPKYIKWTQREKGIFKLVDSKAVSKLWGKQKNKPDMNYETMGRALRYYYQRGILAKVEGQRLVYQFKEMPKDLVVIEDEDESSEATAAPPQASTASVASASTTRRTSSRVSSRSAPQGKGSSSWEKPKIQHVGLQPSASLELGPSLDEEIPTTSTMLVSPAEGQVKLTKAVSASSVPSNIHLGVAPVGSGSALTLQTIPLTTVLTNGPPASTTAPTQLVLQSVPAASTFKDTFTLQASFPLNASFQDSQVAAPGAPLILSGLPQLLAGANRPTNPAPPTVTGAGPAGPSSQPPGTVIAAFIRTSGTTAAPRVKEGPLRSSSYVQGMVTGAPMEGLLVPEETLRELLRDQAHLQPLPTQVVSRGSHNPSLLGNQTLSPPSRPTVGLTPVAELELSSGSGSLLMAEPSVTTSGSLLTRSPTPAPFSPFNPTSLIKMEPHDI
Chain of CRX (O43186 whole entry): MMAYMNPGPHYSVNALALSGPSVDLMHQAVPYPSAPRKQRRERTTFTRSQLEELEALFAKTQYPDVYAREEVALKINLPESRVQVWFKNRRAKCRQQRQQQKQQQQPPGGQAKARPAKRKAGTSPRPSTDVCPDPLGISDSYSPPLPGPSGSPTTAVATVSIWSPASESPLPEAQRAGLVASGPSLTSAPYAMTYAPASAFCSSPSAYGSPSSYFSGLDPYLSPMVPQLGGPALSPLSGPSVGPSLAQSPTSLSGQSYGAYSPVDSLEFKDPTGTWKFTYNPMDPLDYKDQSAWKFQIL

In the case of TCGCTA, the binding signal was 1.08 fold enrichment (6-mer frequency, TF over GST control) with FEV; 1.07 fold enrichment (6-mer frequency, TF over GST control) in the assay with ETV5; 1.15 fold enrichment (6-mer frequency, TF over GST control) in the assay with HSF1; 1.06 fold enrichment (6-mer frequency, TF over GST control) in the assay with SPIC; 1.11 fold enrichment (6-mer frequency, TF over GST control) with ELF4; 1.16 fold enrichment (6-mer frequency, TF over GST control) with ELK4. Besides, the binding signal was 1.24 fold enrichment (6-mer frequency, TF over GST control) with ETV2; 1.03 fold enrichment (6-mer frequency, TF over GST control) in the assay with ELF3; 1.12 fold enrichment (6-mer frequency, TF over GST control) with CRX; 1.08 fold enrichment (6-mer frequency, TF over GST control) in the assay with ETV1; 1.16 fold enrichment (6-mer frequency, TF over GST control) in the assay with ERF; 1.09 fold enrichment (6-mer frequency, TF over GST control) with ETV3L. The binding signal with ETS2 was 1.06 fold enrichment (6-mer frequency, TF over GST control); in the assay with SPDEF, 1.03 fold enrichment (6-mer frequency, TF over GST control); with ETV7, 1.12 fold enrichment (6-mer frequency, TF over GST control); with ELF5, 1.06 fold enrichment (6-mer frequency, TF over GST control); in the assay with ETV3 it was 1.01 fold enrichment (6-mer frequency, TF over GST control); with ETV6, 1.04 fold enrichment (6-mer frequency, TF over GST control).
